Compound activity: PubChem BioAssay, several laboratories
PriA SSB inh – blocks PriA binding to SSB C-terminal tail; AlphaScreen SSBct-PriA binding, biotinylated peptide; 430,000 tested, 0.6% active; inhibition, % at 33 µM; in the data active means inhibition mostly above about 37%, no sharp cut-off; inactive means mostly below about 20%;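 further: plate controls were negative control peptide for no effect and reference peptide for full effect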
Mtb UGM inh – Mtb UDP-galactopyranose mutase inhibition. P9WIQ1. purified UGM, fluorescence polarization probe displacement. inhibition, % at 10 µM. 320,000 tested, 0.06% active. AID 504406; in the data active means inhibition above about 10%, passing the limit was not always enough
Mtb betalactam – beta-lactam sensitization of Mtb H37Rv. inhibition, % at 25 µM. M. tuberculosis H37Rv growth with meropenem, percent inhibition. AID 434955. 330,000 tested, 0.27% active; call rule not given here;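 further: growth measured after seven days incubation then overnight dye step; 0% = bacteria only wells and 100% = bacteria with antibiotic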
RecA intein inh – blocks M. tuberculosis RecA intein splicing | P9WHJ3 | cell-free RecA intein splicing, fluorescence | inhibition, % (no concentration beside the values) | 290,000 tested, 0.75% active; in the data active means inhibition above about 30%;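 further: 0% = vehicle wells and 100% = reference inhibitor control wells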
Rv3671c protease – inhibits the M. tuberculosis serine protease Rv3671c | P9WHR9 | inhibition, % at 5.96 µM | 320,000 tested, 0.048% active; in the data active means inhibition above about 38%;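 further: extracellular domain of Rv3671c used as enzyme; 0% = enzyme with DMSO and 100% = no enzyme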
Target sequence (P9WHR9 whole entry, looked up, the tested form may be a part): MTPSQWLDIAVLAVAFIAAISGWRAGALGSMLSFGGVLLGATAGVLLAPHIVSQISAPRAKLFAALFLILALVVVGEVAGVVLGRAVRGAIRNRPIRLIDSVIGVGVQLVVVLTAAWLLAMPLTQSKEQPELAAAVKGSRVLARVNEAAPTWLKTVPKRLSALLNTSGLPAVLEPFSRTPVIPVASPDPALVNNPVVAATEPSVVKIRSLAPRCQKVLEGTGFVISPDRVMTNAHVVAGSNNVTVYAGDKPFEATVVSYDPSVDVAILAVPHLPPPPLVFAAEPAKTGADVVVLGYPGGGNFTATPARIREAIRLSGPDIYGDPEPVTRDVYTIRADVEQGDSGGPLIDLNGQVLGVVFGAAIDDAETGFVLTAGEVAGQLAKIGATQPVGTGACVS
* hit, by the source's call; x = not tested or not shown; + = active, no number. Sampled rows, rich in hits. Any-hit rate of the full collection: about 1.1%.

SMILES | PriA SSB inh | Mtb UGM inh | Mtb betalactam | RecA intein inh | Rv3671c protease
COc1ccc(N(C(C)C(=O)N2CCC(Cc3ccccc3)CC2)S(C)(=O)=O)cc1 (stereo unspecified) | 55* | 1 | 1 | 8 | -1
c1ccc(COc2ccc(CN3CC(c4nc(C5CC5)no4)C3)cc2)cc1 | -14 | x | x | x | x
O=C(N/N=C/c1cccc2cccnc12)c1ccccc1 | + | x | x | x | x
Cc1cc(-c2nnc(SCC(=O)Nc3nccs3)o2)no1 | 78* | 2 | 0 | 1 | 9
O=C(/C=C/c1ccc(Br)o1)/C=C/c1ccc(Br)o1 | 39* | x | x | x | x
CC1=NN(c2ccc(Cl)cc2)C(=O)C1C(c1ccccc1O)c1c(C)[nH]n(-c2ccc(Cl)cc2)c1=O (stereo unspecified) | 10 | 4 | 21 | 26 | -213
CC1(c2ccccc2)NC(=O)N(CC(=O)NNC(=O)c2ccccc2)C1=O (stereo unspecified) | -15 | -1 | -5 | -1 | -9
N#Cc1nc(Cc2ccccc2)oc1N1CCN(c2ccccc2)CC1 | 45* | -1 | 3 | 1 | 2
CCOC(=O)c1cc(NC(=O)C2C3CCC(O3)C2C(=O)O)cc(C(=O)OCC)c1 (stereo unspecified) | 53* | x | 3 | -1 | 5
CCCN(CCC)c1ccc(C(=S)N2CCNCC2)cc1 | 36* | x | x | x | x
CCOc1cc(/C=C2/C(=N)N3C(=NC2=O)SN=C3S(=O)(=O)C(C)C)ccc1OC(=O)c1ccco1 | -15 | -1 | 11 | 32* | -11
CC(=O)Oc1cc2c(cc1Cl)C1(CC(c3ccccc3Cl)O2)CC(C)(C)NC(=S)N1 (stereo unspecified) | 26 | -1 | 74 | 45* | 18
N=c1n(CCN2CCCC2)c2ccccc2n1CC(O)c1ccco1 (stereo unspecified) | 8 | 41* | -2 | -1 | -2
COc1cccc(NC(=O)c2oc3ccccc3c2NC(=O)C2CC2)c1 | 14 | 5 | x | 0 | -8
Cc1nc(C(=O)Nc2nc3ccccc3[nH]2)cc(-n2cccn2)n1 | 4 | x | x | x | x
Cn1nc(CNC(=O)c2cc(=O)c3ccccc3o2)cc1-c1cccs1 | -18 | x | x | x | x
S=C(Nc1ccccc1Cl)Nc1ccc(Cl)cc1Cl | -22 | 0 | -1 | 9 | -2
CCC(NC(=O)c1ccccc1NC(=O)c1ccccc1)C(=O)OC (stereo unspecified) | 52* | 2 | -4 | -1 | -3
COc1cc(CNc2ccc3[nH]c(=O)[nH]c3c2)cc(Br)c1OCc1ccccc1F | -5 | -1 | 0 | -2 | x
COc1cccc(-c2sc3ccccc3c2-c2ccc(OCCN(C)C)cc2)c1 | 40* | 0 | 100 | x | 0
CC(O)(CNC(=O)c1ccc(Br)o1)c1cc2ccccc2o1 (stereo unspecified) | -2 | x | x | x | x
Cc1ccc2ccc(C(=O)O)nc2n1 | 3 | x | x | x | x
O=C(O)c1cccc(NS(=O)(=O)c2ccc3nnn(O)c3c2)c1 | -4 | 4 | -14 | -1 | -1
O=C(NCC1Cc2ccccc2CO1)c1cc2n(n1)CCCO2 (stereo unspecified) | 4 | x | x | x | x
Cc1cc2nc3c(=O)n(CCc4ccccc4)c(=O)[nH]c3nc2cc1N | -14 | 17* | -6 | -350 | -9
SMILES | PriA SSB inh | Mtb UGM inh | Mtb betalactam | RecA intein inh | Rv3671c protease
O=C(N/N=C/c1c(O)n(Cc2ccccc2)c(=O)[nH]c1=O)c1ccccc1O | x | 1 | 3 | 21 | -30
CN(C)S(=O)(=O)N1CC(Oc2nccs2)C1 | -26 | x | x | x | x
Cc1cccc(CSc2nc(N)c(C#N)c(-c3cccs3)c2C#N)c1 | -47 | 4 | -10 | 3 | -90
COC(=O)c1ccc(Cn2nc(C3CC3)c3cnn(-c4ccc(F)cc4)c3c2=O)o1 | 3 | x | x | x | x
N#Cc1nc(Cc2ccccc2)oc1N1CCC(Cc2ccccc2)CC1 | 50* | 1 | 3 | 7 | -14
Cc1ccc(NC(=O)C2CCN(c3cc(-n4cncn4)ncn3)CC2)c(Br)c1 | -3 | x | x | x | x
CCN(C(=O)COC(=O)c1ccc(O)cc1O)c1c(N)n(Cc2ccccc2)c(=O)[nH]c1=O | 0 | 10* | 7 | x | -7
Cc1cc(OC(=O)c2ccccc2I)c([N+](=O)[O-])c(=O)[nH]1 | -7 | x | x | x | x
Nc1n[nH]c(C(=O)N/N=C\c2cccs2)n1 | 50* | x | x | x | x
O=C(Nc1ccccc1F)c1cc(C2CCN(C(=O)Cc3noc4ccccc34)CC2)[nH]n1 | 62* | x | x | x | x
COc1ccc(Cl)c2sc(NCCCN(C)C)nc12 | 27 | x | x | x | x
COc1ccc(-c2c(C#Cc3ccc(N(C)C)cc3)c3ccccc3n2C)cc1 | 78* | -2 | 49 | x | 7
Cc1ccc(CNC(=O)c2ccc(N3CCc4ccccc43)c([N+](=O)[O-])c2)cc1 | 66* | 0 | 7 | 1 | 9
CN1c2ccccc2N(C)C1(C)c1ccccc1 | 42* | 1 | -1 | 15 | -30
O=C(CSc1nnc(-c2ccccn2)n1Cc1ccco1)c1ccc(Cl)cc1 | 90* | 1 | -10 | 5 | -8
CCN(CC)C(=O)CSC1=N/C(=C/c2ccco2)C(=O)N1c1ccc(OC)c(Cl)c1 | 7 | 1 | 0 | 16 | -11
COc1ccccc1CCNC(=O)Cc1csc2nc(-c3ccc(C)cc3)cn12 | 22 | x | x | x | x
Cc1ccccc1NC(=S)N=Nc1c(O)n(C)c2ccc(S(=O)(=O)N3CCOCC3)cc12 | 14 | -4 | 2 | 41* | 13
COc1ccccc1NC(=S)NCc1ccc2c(c1)cc(C)n2C | 88* | 0 | 2 | 3 | 2
NS(=O)(=O)c1ccc(NC(=O)CN2CC(=O)Oc3ccccc32)cc1 | 94* | x | x | x | x
COCCCNC(=S)NN=Cc1ccccc1O | 7 | x | x | x | x
Cc1ccc(CC(=O)Nc2nnc(-c3ccco3)o2)c(C)c1 | 41* | x | x | x | x
COc1cc(/C=C2\C(=O)NN(c3ccc(C)cc3)C2=O)cc([N+](=O)[O-])c1O | 8 | 2 | 4 | 1 | 7
N[C@@H](C(=O)O)c1cccc2ccccc12 | -14 | x | x | x | x
O=C(Cc1ccccc1)Nc1nnc(-c2ccco2)o1 | 1 | 1 | 5 | -7 | 8
SMILES | PriA SSB inh | Mtb UGM inh | Mtb betalactam | RecA intein inh | Rv3671c protease
CC(C)[C@H](NC(=O)c1ccccc1Cl)C(=O)Nc1nc(-c2ccccn2)cs1 | 8 | -2 | 81 | 1 | 1
CCOC(=O)c1c(C)c(C(=O)N2CCc3ccccc3C2)c(C)n1CC | 39* | 2 | 18 | 8 | 3
O=C(N/N=C/c1cccc2cccnc12)c1ccccc1Br | + | x | x | x | x
CSc1cccc(Nc2ccc(S(=O)(=O)N3CCOCC3)cc2[N+](=O)[O-])c1 | 38* | 0 | -8 | x | 1
CC(=O)Nc1ccccc1NC(=O)CC(C)=NNC(=O)C(=O)N1CCCCC1 | -10 | x | x | x | x
O=C(NCC1CCN(c2ccncc2)CC1)c1ccno1 | 1 | x | x | x | x
CN(C)c1ccc(/C=N/NC(=O)CNC(=O)c2ccncc2)cc1 | x | 0 | 1 | -1 | 4
O=S(=O)(c1cccs1)N1CCC[C@H](Cc2nc(-c3ccsc3)no2)C1 | -1 | x | x | x | x
CC(C)(C)NC(=O)CN(C(=O)CCN1CCCc2ccccc21)C(C)(C)C | -6 | -1 | -7 | -5 | -4
CN1/C(=C\C=C(C#N)C#N)C(C)(C)c2ccccc21 | -4 | 72* | -3 | -7 | 2
